Where “and” joins values, the source holds several entries; their conditions need not be identical. Equal values may be shown once. In all, about 5,500 compounds went through this assay and about 2,000 (36%) were called active. Roughly 18% stayed inconclusive and do not appear here. No stated cut-off is given here; in the data, active means normalized growth mostly below about 0.91 (no sharp cut-off); inconclusive means no clear call, values can overlap the other calls; inactive means mostly above about 0.92. The list shows a part of the results.
Assay: chemical genetic growth profiling, strain panel (AID 1159580);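 further: tested at 20 µM; growth read once vehicle control cultures reached saturation at 30 °C; 1 = growth at the plate median or of vehicle wells; lower values mean less growth of the strain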
Conditions: S. cerevisiae deletion strains, growth OD

Measured: normalized growth

NNCCc1ccccc1
inactive: locus YAL013W, strain DEP1, active compounds read low 1 | locus YAL021C, strain ccr4, active compounds read low 1.01 | locus YAL026C, strain drs2, active compounds read low 1.02 | locus YAL030W, strain snc1, active compounds read low 1.01 | locus YAL040C, strain CLN3, active compounds read low 1.04 | locus YBL061C, strain skt5, active compounds read low 1.01 | locus YBR009C, strain hhf1, active compounds read low 1.01 | locus YBR021W, strain FUR4, active compounds read low 0.997 | locus YBR023C, strain chs3, active compounds read low 1.01 | locus YBR171W, strain sec66, active compounds read low 1.02 | locus YBR229C, strain ROT2, active compounds read low 0.954 | locus YBR231C, strain swc5, active compounds read low 1.01 | locus YBR279W, strain paf1, active compounds read low 1.01 | locus YCL011C, strain gbp2, active compounds read low 1.01 | locus YCL016C, strain dcc1, active compounds read low 1.01 | locus YCL029C, strain bik1, active compounds read low 0.968 | locus YCL061C, strain MRC1 (second series), active compounds read low 1.01 | locus YCL061C, strain MRC1, active compounds read low 1.01 | locus YCL069W, strain vba3, active compounds read low 1 | locus YCR088W, strain abp1, active compounds read low 1.01 | locus YDL005C, strain med2, active compounds read low 1.01 | locus YDL035C, strain GPR1, active compounds read low 0.973 | locus YDL040C, strain nat1, active compounds read low 1 | locus YDL074C, strain BRE1, active compounds read low 0.946 | locus YDL101C, strain DUN1, active compounds read low 0.975 | locus YDL134C, strain PPH21, active compounds read low 0.994 | locus YDL185W, strain tfp1, active compounds read low 0.98 | locus YDL192W, strain arf1, active compounds read low 0.986 | locus YDR001C, strain nth1, active compounds read low 1 | locus YDR069C, strain doa4, active compounds read low 1 | locus YDR101C, strain arx1, active compounds read low 0.985 | locus YDR137W, strain rgp1, active compounds read low 1.02 | locus YDR150W, strain NUM1, active compounds read low 0.996 | locus YDR159W, strain sac3, active compounds read low 1.01 | locus YDR162C, strain NBP2, active compounds read low 0.991 | locus YDR195W, strain ref2 0.997 | locus YDR297W, strain sur2, active compounds read low 1 | locus YDR318W, strain mcm21, active compounds read low 0.991 | locus YDR334W, strain swr1, active compounds read low 0.999 | locus YDR335W, strain msn5, active compounds read low 1.01 | locus YDR363W, strain ESC2, active compounds read low 1.06 | locus YDR388W, active compounds read low 0.991 | locus YDR392W, strain spt3, active compounds read low 0.93 | locus YDR502C, strain sam2, active compounds read low 0.994 | locus YEL003W, strain gim4, active compounds read low 0.997 | locus YEL037C, strain rad23, active compounds read low 1.01 | locus YEL061C, strain CIN8 (second series), active compounds read low 1.01 | locus YEL061C, strain CIN8, active compounds read low 0.98 | locus YER002W, strain NOP16, active compounds read low 0.998 | locus YER015W, strain faa2, active compounds read low 0.994 | locus YER016W, strain bim1, active compounds read low 1.01 | locus YER110C, active compounds read low 0.952 | locus YER111C, strain swi4, active compounds read low 1.01 | locus YER155C, strain BEM2 (second series), active compounds read low 1 | locus YER155C, strain BEM2, active compounds read low 1 | locus YER167W, strain BCK2, active compounds read low 0.99 | locus YFR010W, strain ubp6, active compounds read low 0.989 | locus YGL078C, strain dbp3, active compounds read low 0.995 | locus YGL086W, strain mad1, active compounds read low 0.976 | locus YGL167C, strain pmr1, active compounds read low 1.01 | locus YGL173C, strain kem1, active compounds read low 1.01 | locus YGL227W, strain vid30, active compounds read low 1.02 | locus YGL240W, strain doc1, active compounds read low 1 | locus YGL248W, strain PDE1, active compounds read low 0.979 | locus YGL253W, strain hxk2, active compounds read low 1.01 | locus YGR078C, strain PAC10, active compounds read low 1.01 | locus YGR135W, strain pre9, active compounds read low 0.982 | locus YGR229C, strain SMI1, active compounds read low 0.985 | locus YGR252W, strain gcn5, active compounds read low 0.898 | locus YHR013C, strain ard1, active compounds read low 1.02 | locus YHR027C, strain rpn1, active compounds read low 1 | locus YHR030C, strain SLT2, active compounds read low 0.996 and 0.983 | locus YHR079C, strain IRE1 (second series), active compounds read low 0.991 | locus YHR079C, strain IRE1, active compounds read low 0.965 | locus YHR094C, strain hxt1, active compounds read low 0.99 | locus YHR129C, strain ARP1, active compounds read low 0.981 | locus YHR142W, strain chs7, active compounds read low 1.02 | locus YHR200W, strain rpn10, active compounds read low 0.989 | locus YIL066C, strain RNR3, active compounds read low 0.978 | locus YIL073C, strain SPO22, active compounds read low 0.992 | locus YIL125W, strain kgd1, active compounds read low 0.996 | locus YIR030C, strain dcg1, active compounds read low 0.981 | locus YJL092W, strain hpr5, active compounds read low 1 | locus YJL095W, strain BCK1 (second series), active compounds read low 1.01 | locus YJL095W, strain BCK1, active compounds read low 0.987 and 0.984 | locus YJL115W, strain asf1, active compounds read low 1.01 | locus YJL129C, strain trk1, active compounds read low 1.01 | locus YJL134W, strain LCB3, active compounds read low 0.993 | locus YJL154C, strain vps35, active compounds read low 1.01 | locus YJL164C, strain tpk1, active compounds read low 1 | locus YJL166W, strain qcr8, active compounds read low 1.01 | locus YJL168C, strain set2, active compounds read low 0.985 | locus YJL187C, strain SWE1 (second series), active compounds read low 0.976 | locus YJL187C, strain SWE1, active compounds read low 1.01 | locus YJR043C, strain POL32, active compounds read low 0.988
